Structures are written as SMILES. Hit rate of the full screen: of about 350,000 compounds, about 31,000 (8.9%) were called active. Where a call stands in place of a potency, no number is given. Another 15% or so got no clear call; they are omitted. This excerpt belongs to a sample that is enriched for actives. Values without a mark were called inactive. Calls come from the whole dose curve; as a rule, active = well fitted inhibition curve with a large enough effect; inconclusive = small, poorly fitted or top-dose-only effect; inactive = no such curve, though single readings can be large or run the other way.

25 compounds from PubChem BioAssay AID504332 (National Center for Advancing Translational Sciences (NCATS), 2011) can be followed below.
Potency is the fitted concentration of half-maximal effect.

Histone-lysine N-methyltransferase EHMT2 (Homo sapiens), sequence (Q96KQ7 913-1193 limits assumed): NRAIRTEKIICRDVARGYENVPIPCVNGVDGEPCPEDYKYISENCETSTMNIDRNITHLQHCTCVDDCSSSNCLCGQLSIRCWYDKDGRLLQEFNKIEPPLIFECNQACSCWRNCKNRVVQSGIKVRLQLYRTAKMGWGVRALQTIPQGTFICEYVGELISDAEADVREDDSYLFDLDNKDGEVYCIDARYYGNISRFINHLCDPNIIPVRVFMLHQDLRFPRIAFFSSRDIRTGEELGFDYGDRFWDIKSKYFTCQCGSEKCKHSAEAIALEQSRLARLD

The target in the experiment is Histone-lysine N-methyltransferase EHMT2 (Homo sapiens) (UniProt Q96KQ7). Nature of the experiment: qHTS Assay for Inhibitors of Histone Lysine Methyltransferase G9a. Note: nearly all actives have a fitted effect of over 75% in size. The note with it: G9a H3K9 monomethylation, AlphaScreen, 2 h; series mostly up to 59 µM. In outline:
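Readings reflect AlphaScreen signal from monomethyl-H3K9 antibody detection. HMT at 20 nM; substrate b-H3K9 500 nM; cofactor SAM 20 uM; 2 h RT reaction; compounds tested as titrations in qHTS with 15 min preincubation.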
For orientation: qHTS replaces the single test concentration by a dilution series.
As for `CC(C)c1nc2ccc(C(=O)O)cc2[nH]1`, the activity, negative = inhibition is 9.16% [at 102 µM].

In the case of `CS(=O)(=O)c1ccc(-c2nnn(CC(=O)Nc3ccc4c(c3)OCCO4)n2)cc1`, the Potency entry is “inactive”.

As for `CC1CC1C(=O)OCC(=O)Nc1cccc(F)c1` (stereo not given), the activity, negative = inhibition is 17.7% [at 2.33 µM].

With `CCOc1ccc(NC(=O)CCC(=O)N2CC(C)Oc3ccc(C)cc32)cc1` (stereo not given), the Potency entry was “inactive”.

As to `FC(F)(F)c1ccc(-n2cn[nH]c2=S)cc1`, the Potency was 8.91 µM (active).

As to `Cc1cccc(NC(=O)c2ccc3nsnc3c2)c1C`, the activity, negative = inhibition was 2.23% [at 102 µM].

As to `CCOC(=O)C1=C(CN2CCc3ccccc32)NC(=O)NC1c1cccc([N+](=O)[O-])c1` (stereo not given), the Potency was 39.8 µM (active).

In the case of `CCCn1nc(C(=O)NNC(=O)CCOc2ccccc2OCC)c2ccccc2c1=O`, the Potency entry was “inactive”.

In the case of `Cc1cccc(C(=O)N2CCCC(Nc3ccc(C(C)C)cc3)C2)n1` (stereo not given), the Potency is 56.2 µM (active).

Regarding `O=[N+]([O-])c1ccc(N/N=C2/CCCCC2c2ccccn2)c([N+](=O)[O-])c1` (stereo not given), the Potency is 10 µM (active).

Consider `COc1cc(F)c(C2=CC(=O)CC(C)(C)C2)cc1F`, for which the activity, negative = inhibition was -4.97% [at 0.501 µM].

As to `COc1ccc(NC(=O)CCCN2C(=O)C(c3ccccc3)Oc3cccnc32)cc1` (stereo not given), the Potency result was “inactive”.

In the case of `Cc1ccc2c(=O)c(C(=O)c3ccc(Cl)cc3)cn(CC(=O)NC3CCCCC3)c2n1`, the Potency result was “inactive”.

Consider `CN(C)C(=O)COC(=O)c1cccc(S(=O)(=O)N2CC3(C)CC2CC(C)(C)C3)c1` (stereo not given), for which the Potency entry is “inactive”.

On to `O=C(N[C@@H](Cc1ccccc1)C(=O)OCc1ccccc1)c1nc[nH]c1C(=O)N[C@@H](Cc1ccccc1)C(=O)OCc1ccccc1`, for which the Potency result was “inactive”.

As to `CCc1nnc(NS(=O)(=O)c2ccc(NC(=S)NC(=O)/C=C/c3cccs3)cc2)s1`, the Potency was 44.7 µM (active).

On to `COc1cc(Cl)ccc1Nc1ncc(C(=O)N2CCN(c3ccccc3OC)CC2)c2ccccc12`, for which the Potency result is “inactive”.

With `COc1ccc(/C=N/NS(=O)(=O)c2ccc(NC(C)=O)cc2)cc1`, the Potency entry was “inactive”.

Take `COc1ccccc1Cn1c(=S)[nH]c2cc(C(=O)N3CCN(C)CC3)ccc2c1=O`: the Potency entry is “inactive”.

As to `CCc1c(C)sc(NC(=O)C2c3ccccc3Oc3ccccc32)c1C(=O)OC(C)C`, the Potency result was “inactive”.

For the compound `CCc1cc2c(cc3c(=O)n(CC(=O)NCc4cccc(Cl)c4)nc(CC)n32)s1`, the Potency result was “inactive”.

With `O=C(N/N=C/c1c[nH]c2ccccc12)c1ccccc1O`, the Potency entry is “inactive”.

With `N=c1c2c3c(sc2ncn1N)CCCC3`, the Potency result was “inactive”.

Regarding `N#Cc1cnn2cc(CCN3CCOCC3)c(-c3ccc(F)cc3)nc12`, the Potency entry is “inactive”.

As for `O=C(NNC(=O)c1cccnc1)Nc1ccccc1`, the activity, negative = inhibition was -81.4% [at 2.33 µM].
